In PubChem BioAssay (Tox21):
Records with an inconclusive call do not appear. The source made the active and inactive calls. Unless noted, the call rests on the fitted dose curve; in most records, active means well fitted curve in the direction sought with a large enough effect in the repeat runs; inconclusive means weak or mixed curves; inactive means no such curve, though single readings can be large; an effect the other way counts as inactive or inconclusive.

Columns and labels:
[1] = target: Acetylcholinesterase (Homo sapiens) (UniProt P22303); test: Acetylcholinesterase (AChE) small molecule antagonists: enzyme-based qHTS assay (AID 1347397; calls by dose curve; further: nearly all actives have a fitted effect of over 55% in size; further: potency means the concentration at half of the fitted maximal effect); details: Potency: AChE enzyme activity inhibition
Acetylcholinesterase (Homo sapiens), sequence (P22303 whole entry, looked up): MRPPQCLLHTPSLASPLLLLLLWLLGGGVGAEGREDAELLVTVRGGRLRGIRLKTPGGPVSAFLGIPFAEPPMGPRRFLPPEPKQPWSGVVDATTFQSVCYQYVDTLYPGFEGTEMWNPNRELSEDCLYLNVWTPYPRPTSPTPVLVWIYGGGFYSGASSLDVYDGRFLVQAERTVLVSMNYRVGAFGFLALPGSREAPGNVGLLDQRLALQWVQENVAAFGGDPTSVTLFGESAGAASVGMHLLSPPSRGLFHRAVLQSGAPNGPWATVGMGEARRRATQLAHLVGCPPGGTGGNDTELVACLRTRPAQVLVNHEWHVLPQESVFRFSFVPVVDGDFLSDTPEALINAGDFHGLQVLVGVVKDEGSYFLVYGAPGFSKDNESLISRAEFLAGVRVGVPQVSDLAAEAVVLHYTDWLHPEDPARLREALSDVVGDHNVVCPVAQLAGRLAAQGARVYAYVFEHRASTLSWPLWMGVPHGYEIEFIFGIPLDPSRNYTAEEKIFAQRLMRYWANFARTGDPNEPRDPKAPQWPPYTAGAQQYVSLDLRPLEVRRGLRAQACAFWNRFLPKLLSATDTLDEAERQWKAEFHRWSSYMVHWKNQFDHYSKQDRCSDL
Summary of the method: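 Colorimetric DTNB read-out of thiocholine released from acetylthiocholine by recombinant human AChE (50 mU/mL as dispensed). Compounds were preincubated 30 min at RT before substrate/DTNB addition, with a 10 min RT reaction.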

[2] = target: Acetylcholinesterase (Homo sapiens) (UniProt P22303); test: Acetylcholinesterase (AChE) small molecule antagonists: fluorescence cell-based qHTS assay (AID 1347398; calls by dose curve; further: nearly all actives have a fitted effect of over 50% in size; further: potency means the concentration at half of the fitted maximal effect); details: Potency: AChE activity
Summary of the method: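 SH-SY5Y, 2,000 cells/well, attached overnight; cmpd 30 min 37 C; acetylthiocholine/Thiolite Green cocktail 40 min RT; fluorescence Ex/Em 490/520 nm.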

[3] = target: Acetylcholinesterase (Homo sapiens) (UniProt P22303); test: Acetylcholinesterase (AChE) small molecule antagonists: enzyme-based qHTS assay with human liver microsomes (AID 1347399; calls by dose curve; further: nearly all actives have a fitted effect of over 60% in size); details: Potency: qHTS inhibition
Summary of the method: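 Recombinant human AChE (50 mU/mL in the enzyme mix) and human liver microsomes (0.25 mg/mL final) were preincubated with compound and NADPH (0.25 mg/mL final) for 30 min at 37 C. Acetylthiocholine/DTNB was then added; thiocholine was read colorimetrically after 10 min at room temperature.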

[4] = target: Voltage-gated inwardly rectifying potassium channel KCNH2 (Homo sapiens) (UniProt Q12809); test: Human Ether-a-go-go-Related Gene (hERG) channel small molecule antagonists: fluorescence cell-based qHTS assay (AID 1671200); further: nearly all actives have a fitted effect of over 50% in size; further: potency means the concentration at half of the fitted maximal effect
Voltage-gated inwardly rectifying potassium channel KCNH2 (Homo sapiens), sequence (Q12809 whole entry, looked up): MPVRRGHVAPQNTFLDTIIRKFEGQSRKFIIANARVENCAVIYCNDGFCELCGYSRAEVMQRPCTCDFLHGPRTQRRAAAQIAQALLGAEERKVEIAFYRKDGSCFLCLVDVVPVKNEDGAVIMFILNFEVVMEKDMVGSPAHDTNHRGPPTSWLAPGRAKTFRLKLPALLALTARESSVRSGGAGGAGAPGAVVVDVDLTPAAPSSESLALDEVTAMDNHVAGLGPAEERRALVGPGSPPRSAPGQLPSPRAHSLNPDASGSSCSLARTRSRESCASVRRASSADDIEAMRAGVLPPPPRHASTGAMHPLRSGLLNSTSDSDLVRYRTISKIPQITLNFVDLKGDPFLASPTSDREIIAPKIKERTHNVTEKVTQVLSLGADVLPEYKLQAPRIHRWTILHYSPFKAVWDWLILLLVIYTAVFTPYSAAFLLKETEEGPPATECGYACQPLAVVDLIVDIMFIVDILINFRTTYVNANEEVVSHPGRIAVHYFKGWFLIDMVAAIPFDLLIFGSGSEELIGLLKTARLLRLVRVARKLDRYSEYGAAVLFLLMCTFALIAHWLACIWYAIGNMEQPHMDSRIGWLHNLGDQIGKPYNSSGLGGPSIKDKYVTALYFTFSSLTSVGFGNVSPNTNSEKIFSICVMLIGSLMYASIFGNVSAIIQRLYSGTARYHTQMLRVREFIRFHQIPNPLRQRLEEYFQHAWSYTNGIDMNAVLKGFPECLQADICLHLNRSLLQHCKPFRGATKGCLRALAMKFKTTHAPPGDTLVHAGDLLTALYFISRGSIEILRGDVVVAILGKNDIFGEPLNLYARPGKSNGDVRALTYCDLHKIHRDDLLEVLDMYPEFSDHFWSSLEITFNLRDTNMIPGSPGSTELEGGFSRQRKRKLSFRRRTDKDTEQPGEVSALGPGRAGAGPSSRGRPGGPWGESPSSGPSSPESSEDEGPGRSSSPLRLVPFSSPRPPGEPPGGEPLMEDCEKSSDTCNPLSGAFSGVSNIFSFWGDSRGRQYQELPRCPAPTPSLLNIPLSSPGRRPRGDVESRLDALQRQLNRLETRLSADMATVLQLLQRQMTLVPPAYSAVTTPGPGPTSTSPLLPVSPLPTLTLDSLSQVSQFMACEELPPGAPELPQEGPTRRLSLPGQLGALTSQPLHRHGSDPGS
Summary of the method: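 Thallium flux as potassium surrogate: FluxOR II dye loaded 1 h at room temperature into hERG-expressing U2OS cells, then stimulus buffer added after 10 min. Kinetic 480 nm excitation/540 nm emission read, 2 min.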

[5] = target: Cytochrome P450 2D6 (Homo sapiens) (UniProt P10635); test: Cytochrome P450 Family 2 Subfamily D Member 6 (CYP2D6) small molecule antagonists: luciferase reporter qHTS assay (AID 1671196); further: nearly all actives have a fitted effect of over 50% in size; further: potency means the concentration at half of the fitted maximal effect
Cytochrome P450 2D6 (Homo sapiens), sequence (P10635 whole entry, looked up): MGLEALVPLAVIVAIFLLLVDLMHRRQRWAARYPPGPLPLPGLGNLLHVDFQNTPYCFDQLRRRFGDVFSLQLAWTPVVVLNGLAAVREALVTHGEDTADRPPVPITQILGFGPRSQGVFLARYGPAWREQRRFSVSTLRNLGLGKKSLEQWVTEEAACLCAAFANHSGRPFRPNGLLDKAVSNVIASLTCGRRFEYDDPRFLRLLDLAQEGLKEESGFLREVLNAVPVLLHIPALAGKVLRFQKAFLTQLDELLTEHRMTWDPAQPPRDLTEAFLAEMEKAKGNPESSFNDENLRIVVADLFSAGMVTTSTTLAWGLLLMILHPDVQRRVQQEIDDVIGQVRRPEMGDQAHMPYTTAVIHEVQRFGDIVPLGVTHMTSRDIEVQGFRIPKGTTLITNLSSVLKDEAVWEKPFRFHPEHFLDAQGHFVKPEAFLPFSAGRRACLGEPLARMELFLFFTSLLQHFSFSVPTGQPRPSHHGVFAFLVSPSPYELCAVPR
Summary of the method: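 Chemicals tested for interference with CYP2D6 activity; proluciferin substrate, NADPH regeneration, 1 h at room temperature, luminescent detection.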

[6] = target: Cytochrome P450 2C19 (Homo sapiens) (UniProt P33261); test: Cytochrome P450 Family 2 Subfamily C Member 19 (CYP2C19) small molecule antagonists: luciferase reporter qHTS assay (AID 1671197); further: nearly all actives have a fitted effect of over 65% in size; further: potency means the concentration at half of the fitted maximal effect
Cytochrome P450 2C19 (Homo sapiens), sequence (P33261 whole entry, looked up): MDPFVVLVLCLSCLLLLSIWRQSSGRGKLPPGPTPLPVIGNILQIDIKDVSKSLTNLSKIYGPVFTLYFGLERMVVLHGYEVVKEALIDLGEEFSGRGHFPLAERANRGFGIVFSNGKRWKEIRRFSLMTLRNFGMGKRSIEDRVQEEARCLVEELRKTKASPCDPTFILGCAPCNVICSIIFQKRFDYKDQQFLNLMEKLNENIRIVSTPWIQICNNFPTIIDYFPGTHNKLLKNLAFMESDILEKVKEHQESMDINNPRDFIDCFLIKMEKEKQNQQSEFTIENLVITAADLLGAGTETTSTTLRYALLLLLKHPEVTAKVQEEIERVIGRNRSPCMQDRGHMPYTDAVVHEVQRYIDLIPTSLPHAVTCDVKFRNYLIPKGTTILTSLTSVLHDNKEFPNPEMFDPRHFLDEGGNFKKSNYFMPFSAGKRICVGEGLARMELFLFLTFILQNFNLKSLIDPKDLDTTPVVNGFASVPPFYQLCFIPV
Summary of the method: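 Inhibition of CYP2C19 was scored from loss of luminescence in a P450-Glo proluciferin substrate assay, NADPH-started and run 1 h at 37C, with ketoconazole as positive control.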

[7] = target: Cytochrome P450 2C9 (Homo sapiens) (UniProt P11712); test: Cytochrome P450 Family 2 Subfamily C Member 9 (CYP2C9) small molecule antagonists: luciferase reporter qHTS assay (AID 1671198); further: nearly all actives have a fitted effect of over 50% in size; further: potency means the concentration at half of the fitted maximal effect
Cytochrome P450 2C9 (Homo sapiens), sequence (P11712 whole entry, looked up): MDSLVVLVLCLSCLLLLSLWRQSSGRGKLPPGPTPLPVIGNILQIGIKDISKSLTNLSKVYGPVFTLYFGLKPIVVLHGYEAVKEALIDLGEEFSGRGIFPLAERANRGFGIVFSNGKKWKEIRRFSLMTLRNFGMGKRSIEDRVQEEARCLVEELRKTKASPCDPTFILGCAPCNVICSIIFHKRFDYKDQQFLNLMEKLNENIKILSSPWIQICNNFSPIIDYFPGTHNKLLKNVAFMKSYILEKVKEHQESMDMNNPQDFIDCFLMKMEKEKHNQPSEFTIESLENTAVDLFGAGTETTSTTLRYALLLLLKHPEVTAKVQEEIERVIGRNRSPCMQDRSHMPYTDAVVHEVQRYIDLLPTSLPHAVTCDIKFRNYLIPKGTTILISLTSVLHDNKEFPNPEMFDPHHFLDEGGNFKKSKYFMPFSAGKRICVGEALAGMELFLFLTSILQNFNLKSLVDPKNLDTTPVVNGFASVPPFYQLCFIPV
Summary of the method: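 P450-Glo proluciferin substrate with CYP2C9 enzyme; 10 min RT preincubation, then NADPH regeneration 1 h at 37C; luciferin detection reagent 20 min RT, luminescence in relative luminescence units.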

[8] = target: Cytochrome P450 3A4 (Homo sapiens) (UniProt P08684); test: Cytochrome P450 Family 3 Subfamily A Member 4 (CYP3A4) small molecule antagonists: luciferase reporter qHTS assay (AID 1671201); further: nearly all actives have a fitted effect of over 50% in size; further: potency means the concentration at half of the fitted maximal effect
Cytochrome P450 3A4 (Homo sapiens), sequence (P08684 whole entry, looked up): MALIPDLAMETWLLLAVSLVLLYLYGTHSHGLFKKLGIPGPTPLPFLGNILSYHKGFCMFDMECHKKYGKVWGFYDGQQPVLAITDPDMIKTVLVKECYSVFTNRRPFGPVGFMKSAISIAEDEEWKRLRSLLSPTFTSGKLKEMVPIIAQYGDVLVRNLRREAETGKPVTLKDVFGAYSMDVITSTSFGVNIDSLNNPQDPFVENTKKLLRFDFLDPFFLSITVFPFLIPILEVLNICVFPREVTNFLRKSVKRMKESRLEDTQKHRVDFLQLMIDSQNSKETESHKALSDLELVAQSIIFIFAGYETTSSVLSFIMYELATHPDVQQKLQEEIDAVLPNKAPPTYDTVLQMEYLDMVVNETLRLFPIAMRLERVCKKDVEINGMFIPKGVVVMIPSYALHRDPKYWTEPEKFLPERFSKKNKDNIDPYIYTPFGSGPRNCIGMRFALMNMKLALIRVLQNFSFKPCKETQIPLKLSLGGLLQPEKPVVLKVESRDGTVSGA
Summary of the method: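 Recombinant human CYP3A4 converts a proluciferin substrate to luciferin over 1 h at room temperature after NADPH regeneration solution is added (compound preincubated 10 min); detection reagent stops reaction, luminescence read 20 min later as relative units.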

[9] = target: Cytochrome P450 1A2 (Homo sapiens) (UniProt P05177); test: Cytochrome P450 Family 1 Subfamily A Member 2 (CYP1A2) small molecule antagonists: luciferase reporter qHTS assay (AID 1671199); further: nearly all actives have a fitted effect of over 50% in size; further: potency means the concentration at half of the fitted maximal effect
Cytochrome P450 1A2 (Homo sapiens), sequence (P05177 whole entry, looked up): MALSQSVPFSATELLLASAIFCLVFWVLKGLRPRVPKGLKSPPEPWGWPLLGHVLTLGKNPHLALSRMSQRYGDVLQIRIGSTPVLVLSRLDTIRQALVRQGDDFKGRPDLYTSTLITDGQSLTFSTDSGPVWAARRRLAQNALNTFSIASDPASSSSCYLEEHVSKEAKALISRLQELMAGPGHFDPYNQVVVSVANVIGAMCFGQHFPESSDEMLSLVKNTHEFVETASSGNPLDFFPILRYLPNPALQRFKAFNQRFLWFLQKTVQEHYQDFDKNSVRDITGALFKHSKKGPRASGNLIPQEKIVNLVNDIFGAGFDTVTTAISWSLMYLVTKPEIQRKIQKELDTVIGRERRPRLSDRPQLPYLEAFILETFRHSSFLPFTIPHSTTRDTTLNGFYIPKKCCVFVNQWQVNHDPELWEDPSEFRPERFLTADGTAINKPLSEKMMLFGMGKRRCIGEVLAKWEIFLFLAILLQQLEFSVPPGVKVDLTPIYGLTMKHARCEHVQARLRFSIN
Summary of the method: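 Read-out is luminescence from luciferin detection reagent (20 min) proportional to CYP1A2 activity; compounds in DMSO preincubated 10 min with enzyme and proluciferin substrate, then NADPH regeneration solution, 1 h, room temperature.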

Measured: Potency

CC(C)NCC(O)c1ccc(N)c(C#N)c1 (configuration not stated)
inactive: [1] | [2] | [3] | [4]

Clc1ccccc1N1CCNCC1
active: [5] 9.77 µM
not listed: [2] | [9]
inactive: all other assays above

N#CCBr
not listed: [5] | [7] | [9]
inactive: all other assays above

CC1(C)C(=O)NC(=O)NC1=O
active: [9] 35.6 µM
not listed: [5] | [6]
inactive: all other assays above

O=C(N[C@H]1CN2CCC1CC2)c1cc2ccoc2cn1
active: [5] 28.3 µM
not listed: [2] | [7]
inactive: all other assays above

Fc1cc(Br)ccc1CBr
not listed: [2] | [9]
inactive: all other assays above

O=NN1CCCCC1
active: [6] 35.4 µM
inactive: [1] | [2] | [3] | [4]

CSc1nc(N=[N+]=[N-])nc(NC(C)C)n1
active: [6] 71 µM | [7] 79.6 µM | [9] 28.3 µM
not listed: [1]
inactive: all other assays above

CN1CCC(N(Cc2ccccc2)c2ccccc2)CC1
active: [4] 5.35 µM
not listed: [5] | [7]
inactive: all other assays above

CCOP(=O)(N=C1SCCS1)OCC
not listed: [2] | [5] | [7]
inactive: all other assays above

CCOc1nc(C(Cl)(Cl)Cl)ns1
not listed: [2] | [7] | [9]
inactive: all other assays above

COc1cccc(C(=O)NN(C(=O)c2cc(C)cc(C)c2)C(C)(C)C)c1C
active: [5] 39.9 µM | [6] 3.56 µM | [7] 17.8 µM | [8] 0.71 µM
inactive: [2] | [3] | [9] | [4]

C=CC1CC=CCC1 (configuration not stated)
not listed: [1] | [9]
inactive: all other assays above

CCN(Cc1ccc(Cl)nc1)/C(=C/[N+](=O)[O-])NC
not listed: [2] | [9]
inactive: all other assays above

CCC/C(=N\OCC)C1=C(O)CC(CC(C)SCC)CC1=O (configuration not stated)
active: [5] 11.3 µM | [6] 8.99 µM | [7] 31.9 µM | [9] 35.8 µM
inactive: [2] | [3] | [4] | [8]

CC(C)CC#N
active: [6] 32.5 µM
not listed: [5] | [7]
inactive: all other assays above

CCC#N
inactive: [1] | [2] | [3] | [4] | [8]

O=C(O)c1ccc2[nH]cc(CCCCN3CC=C(c4ccccc4)CC3)c2c1
not listed: [5] | [7] | [9]
inactive: all other assays above

COc1cc(OC)nc(Sc2cccc(Cl)c2C(=O)O)n1
not listed: [5] | [7] | [9]
inactive: all other assays above

Nc1c(Br)cc([N+](=O)[O-])cc1[N+](=O)[O-]
active: [6] 50.8 µM | [9] 1.8 µM
not listed: [2] | [5]
inactive: all other assays above

CC(C)(C)C(=O)C(Oc1ccc(Cl)cc1)n1cncn1 (configuration not stated)
active: [6] 3.17 µM | [7] 12.6 µM | [9] 35.5 µM | [8] 0.399 µM
not listed: [1]
inactive: all other assays above

COc1ccc2c(c1OC)CN1CCc3cc4c(cc3C1C2)OCO4 (configuration not stated)
active: [1] 5.49 µM | [2] 1.38 µM | [5] 0.246 µM | [6] 0.977 µM | [7] 30.9 µM | [9] 15.5 µM

CN1C[C@@H](NS(=O)(=O)N(C)C)C[C@@H]2c3cccc4c3c(cn4C)C[C@H]21
not listed: [2] | [5]
inactive: all other assays above

Cc1coc2c1CCC(C)C2 (configuration not stated)
active: [6] 73.4 µM | [8] 29.2 µM
inactive: [1] | [2] | [3] | [4]

CCC1(c2ccccc2)C(=O)N=C(O)NC1=O (configuration not stated)
active: [7] 61.6 µM
not listed: [5] | [6]
inactive: all other assays above

CCCCOC(=O)c1ccccc1N
active: [6] 28.4 µM | [9] 8.99 µM
not listed: [5] | [7]
inactive: all other assays above
